From ChEMBL document CHEMBL3988442, “University of Dundee, Small-Polar-MMV Screening Library” (2021)

target: AMP-activated protein kinase, AMPK (Homo sapiens) (UniProt P54646+O43741+P54619+Q9UGJ0+Q9Y478+Q13131+Q9UGI9); assay: AMP-dependent Kinase enzyme assay. An in vitro enzyme assay that detects ADP turnover that is directly proportional to AMPK activity. This uses naive AMPK that is activated during the assay with MK-8722; format: functional; design: scale not given: direction of the effect not stated beside the values; conditions: 30 µM

Compared with `CN1CCN(C2CCN(C(=O)CCC3CCCC3)CC2)CC1`, `COC(=O)N1CCCCC1C(=O)N1CCN(c2cccnc2)CC1` (stereo not given) is lower in Percent Effect: 7.72% for the first, -4.3% for the second.

Going from `Cc1occc1C(=O)N1CCCC(C2=Nc3ccccc3S(=O)(=O)N2)C1` (stereo not given) to `CN1CCCC(c2cccc(-c3ccccc3F)n2)C1` (stereo not given), the Percent Effect rises from 14.4% to 16.2%.

Compared with `CC(=O)c1cnc(NCCCN2CCOCC2)nc1C`, `CCOC(=O)C(C)Nc1ccc(CCN2CCOCC2)cc1` (stereo not given) is higher in Percent Effect: -7.41% for the first, -1.34% for the second.

Going from `COc1ccccc1CC(=O)N(C)Cc1cc(C)on1` to `CN(Cc1cc(Br)cn1C)C(=O)Cc1cccnc1`, the Percent Effect falls from -2.06% to -10.2%.

Compared with `CCN(Cc1ccncc1)C1CCN(c2ccccc2)C1=O` (stereo not given), `CCN(Cc1ccccn1)C1CCN(c2ccccc2)C1=O` (stereo not given) is higher in Percent Effect: -7.01% for the first, -6.67% for the second.

Compared with `Cc1nc(C)c(C(=O)N2CCc3c(Cl)cccc32)o1`, `O=C1CN(c2ccc(C(=O)N3CCc4ccccc43)cn2)CCN1` is higher in Percent Effect: 1.75% for the first, 5.07% for the second.

Going from `CC(C)c1nnc(CN2CC(n3cccn3)Cc3ccccc32)o1` (stereo not given) to `CC(NCc1nnc2n1CCCC2)c1nc(Cc2ccccc2)no1` (stereo not given), the Percent Effect rises from -5.15% to -1.56%.

First: COc1ccc(NC(=O)Cc2c(C)nn(C)c2C)cc1F
Second: Cc1nn(C)c(C)c1CC(=O)NCC1(C(N)=O)CCOCC1
The Percent Effect of the first is higher: 1.16% for the first, -4.43% for the second.

Compared with `Cc1nccn1CCN(C)C(=O)c1cn(-c2ccccc2)nn1`, `O=C1CCC2(CCOC2)CN1Cc1nncn1CCc1ccccc1` (stereo not given) is higher in Percent Effect: -5.19% for the first, 14.2% for the second.

First: O=C(c1cc(C2CC2)nc2onc(-c3ccccc3)c12)N1CCOCC1
Second: CN1C[C@]2(CC[C@@H](C(=O)N3CCOCC3)CC2)Oc2ccccc2C1=O
The Percent Effect of the first is lower: 4.72% for the first, 11.1% for the second.

Compared with `Cc1cccc(CN2CCCC2c2cccc(Nc3nccs3)n2)c1` (stereo not given), `COc1ccc(N2CCC(NC(=O)c3sccc3C)CC2)cc1` is lower in Percent Effect: 6.23% for the first, -1.46% for the second.

First: O=C(CC1CCCC1)NCCNCc1cccc2c1OCCO2
Second: O=C(NC1CCOCC1)c1cccc(C2CCCNC2)c1 (stereo not given)
The Percent Effect of the first is lower: -3.45% for the first, 2.1% for the second.

Going from `CN(C)C(=O)CN1CCN(c2cc(N3CCCC3CO)ncn2)CC1` (stereo not given) to `c1cc(N2CCC(CN3CCOCC3)CC2)c2sccc2n1`, the Percent Effect rises from -0.698% to 2.28%.

Going from `COCc1nc(C2CC2)nn1-c1cc(Cl)ccc1OC` to `O=C(c1cc(C2CC2)on1)N1C[C@H]2CC[C@](O)(c3ccc(F)cc3)[C@H]2C1`, the Percent Effect rises from -8.6% to 12.8%.

First: CCC[C@@H]1CN(Cc2ccc(C(F)(F)F)nc2)C[C@H]1NS(C)(=O)=O
Second: CN(c1ncc(S(N)(=O)=O)s1)C1CCc2ccccc21 (stereo not given)
The Percent Effect of the first is lower: 4.44% for the first, 8.8% for the second.

First: N#Cc1ccc(SCCC(=O)NC(N)=O)cc1
Second: CN(CC(=O)NCC(=O)Nc1ccc(F)cc1)Cc1cccs1
The Percent Effect of the first is lower: -6.73% for the first, -1.85% for the second.

First: COC1CCCOC12CCN(C(=O)NCCc1cccs1)CC2 (stereo not given)
Second: Cc1noc(C)c1CCCNC(=O)Nc1ccc2c(c1)COC2
The Percent Effect of the first is lower: 4.16% for the first, 16.7% for the second.

First: CC(NC(=O)C(C)(C)C)c1cc(O)nc(-c2cccnc2)n1 (stereo not given)
Second: CCC(NC(=O)c1cnc(N(C)C)nc1C)c1ccc(S(C)(=O)=O)cc1 (stereo not given)
The Percent Effect of the first is higher: 6.37% for the first, -4.95% for the second.

First: CC(O)CN1CCN(Cc2coc(-c3ccccc3Cl)n2)CC1 (stereo not given)
Second: Cc1cc(-c2n[nH]c3c2CN(S(=O)(=O)c2ccsc2)CC3)c(C)o1
The Percent Effect of the first is lower: -13.3% for the first, 4.26% for the second.

First: Fc1ccc(OCCCNC2=NCCN2)cc1
Second: C=C(C)CN(CC)C(=O)Nc1ccccc1CN(C)C(C)=O
The Percent Effect of the first is higher: -0.85% for the first, -1.91% for the second.
